Laboratory results taken from PubChem BioAssay (NCI).
About 83,000 compounds went through this panel and 20% of them were active in at least one assay; those are over-represented in the sample as a whole.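 Compound tested at a single concentration for 48 hours in 96-well plates; a percent growth value below 10 was scored as active.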 Active and inactive are the calls of the source.

Key:
Assay in all cases: NCI-60 one-dose screen, 48 h (100 = growth as untreated, 0 = no growth, -100 = all killed)
[1] = tested on: SR leukemia; conditions: 10 µM unless noted
[2] = tested on: RPMI-8226 leukemia; conditions: 10 µM unless noted
[3] = tested on: OVCAR-8 ovarian; conditions: 10 µM unless noted
[4] = tested on: OVCAR-5 ovarian; conditions: 10 µM unless noted
[5] = tested on: OVCAR-4 ovarian; conditions: 10 µM unless noted
[6] = tested on: SK-OV-3 ovarian; conditions: 10 µM unless noted
[7] = tested on: OVCAR-3 ovarian; conditions: 10 µM unless noted
[8] = tested on: HS 578T breast; conditions: 10 µM
[9] = tested on: NCI/ADR-RES ovarian; conditions: 10 µM unless noted
[10] = tested on: T-47D breast; conditions: 10 µM unless noted
[11] = tested on: BT-549 breast; conditions: 10 µM unless noted
[12] = tested on: MDA-MB-435 melanoma; conditions: 10 µM unless noted
[13] = tested on: SW-620 colon; conditions: 10 µM unless noted
[14] = tested on: MCF7 breast; conditions: 10 µM unless noted
[15] = tested on: HCT-116 colon; conditions: 10 µM unless noted
[16] = tested on: HCC-2998 colon; conditions: 10 µM unless noted
[17] = tested on: KM12 colon; conditions: 10 µM unless noted
[18] = tested on: IGROV1 ovarian; conditions: 10 µM unless noted

Measured: growth

C=CCn1c(C)nc2cc(Nc3nc(N4CCOCC4)nc4nc[nH]c34)ccc21
inactive: [1] 85.6% | [2] 71.9% | [3] 87.3% | [4] 74.1% | [5] 88.4% | [6] 82.6% | [7] 97.7% | [8] 57.3% | [9] 108% | [10] 75.4% | [11] 90.3% | [12] 100% | [13] 93.1% | [14] 86.5% | [15] 91.4% | [16] 100% | [17] 101%

CCN(CC)c1ccc2nc3c4ccccc4c(=O)cc-3n(-c3ccccc3)c2c1
inactive: [4] 10.7%
active: [1] -5.63% | [2] 6.27% | [3] 7.52% | [5] 6.28% | [6] 3.71% | [7] -52.6% | [8] -17.8% | [10] -7.93% | [11] -21.7% | [12] -36.3% | [13] 7.92% | [14] -7.24% | [15] -31.7% | [16] -6.62% | [17] -5.68%

Cc1ccc(/C=C/C(=N/N=C(N)N)c2ccccc2)cc1
active: [1] -9.62% | [6] 9.84% | [7] -28.6% | [8] -5.3% | [12] -16.9%
inactive: [2] 11.1% | [3] 24.6% | [4] 54.4% | [18] 43.1% | [9] 35.2% | [10] 40.9% | [11] 47.7% | [13] 25.9% | [14] 11.6% | [15] 20.1% | [16] 20.9% | [17] 14.8%

CCCCn1c(-c2ccc(F)cc2)nc2cc(OC)c(OC)cc2c1=O
inactive: [1] 34.4% | [2] 40.2% | [3] 109% | [4] 108% | [5] 112% | [7] 106% | [8] 101% | [9] 93.9% | [10] 89.1% | [12] 101% | [13] 98.3% | [14] 88.2% | [15] 67.3% | [16] 103% | [17] 95.8%

CCCCN(CCCC)CCC(O)c1cc2ccc(C(F)(F)F)cc2c2cc(C(F)(F)F)ccc12 (stereo unspecified)
inactive: [3] 48.6% | [4] 74.9% | [6] 74.2% | [18] 40.3% | [7] 30.2% | [8] 58% | [9] 59.8% | [10] 52.1% | [11] 91.3% | [12] 54.2% | [13] 40.4% | [17] 12.9%
active: [1] -36.8% | [2] -9.02% | [14] 6.74% | [16] -34.8%

OC(c1cc2cc(Cl)ccc2c2cc(C(F)(F)F)ccc12)C1CCCCN1 (stereo unspecified)
active: [1] -75.3% | [2] -48% | [3] -74.6% | [4] -77.8% | [6] -0.379% | [18] -67.4% | [7] -94.8% | [8] -52.6% | [9] -66.1% | [10] -82.1% | [12] -66.1% | [13] -78.3% | [14] -86.3% | [15] -85.8% | [16] -86.9% | [17] -90.9%
inactive: [11] 54.7%

C=CCOc1c(Br)cc(Br)cc1Br
inactive: [1] 34.8% | [2] 38.7% | [3] 74.3% | [4] 76.2% | [5] 63.4% | [18] 30% | [8] 42.2% | [10] 65.1% | [11] 67.4% | [12] 27.2% | [13] 76.1% | [14] 40.5% | [15] 54.5% | [16] 95.1% | [17] 84.8%

CCCCNCCC(O)c1cc2ccc(C(F)(F)F)cc2c2cc(C(F)(F)F)ccc12 (stereo unspecified)
active: [1] -70.2% | [2] -42.8% | [3] -77.3% | [4] -79.9% | [6] -34% | [18] -60.9% | [7] -84.8% | [8] -55.2% | [9] -74.5% | [10] -76.3% | [11] 4.84% | [12] -69.3% | [13] -76.2% | [14] -79.3% | [16] -78.5% | [17] -85.2%

CCCCCCCCCCC(C(O)c1ccccc1)N1CCCCC1 (stereo unspecified)
active: [1] 0.484% | [2] -50.3% | [18] 2.8% | [10] -33.7% | [12] -54.3% | [13] -30.8% | [14] -65.4% | [17] 8.17%
inactive: [3] 62.8% | [4] 47.4% | [5] 41% | [8] 18.3% | [9] 49.8% | [11] 79.7% | [15] 14.7% | [16] 49.1%

Cc1cc(N=Nc2ccc(-c3ccc(N=Nc4ccc(O)c(C(=O)O)c4)cc3)cc2)c(N)c(N=Nc2ccc(C(=O)O)cc2)c1N
inactive: [1] 75.9% | [2] 67.1% | [3] 90.8% | [4] 100% | [5] 97.1% | [18] 83.3% | [7] 93.1% | [9] 97.7% | [10] 78.6% | [11] 67.3% | [12] 99.5% | [13] 95.6% | [14] 97.6% | [15] 65.5% | [16] 87.7% | [17] 92.1%
